Parameters in all cases: species or system human, MV4-11 + K-562 + COLO205 + SK-N-BE2 + OVCAR-8
One experiment relates to CSNK1A1. The settings on record: read-out: apparent Kd, compound concentrations: 100 nM and 1000 nM (sheet 'Samples'), n = 1.
In a further experiment the test system is CSNK1D. The conditions noted are these: read-out: apparent Kd, n = 1.
In a further experiment the test system is CSNK1E. The settings on record: read-out: apparent Kd, n = 1.
A further experiment relates to DDR1. The settings on record: read-out: apparent Kd, compound concentrations: 100 nM and 1000 nM (sheet 'Samples'), n = 1.
The subject of another experiment is GAK. The conditions noted are these: read-out: apparent Kd, compound concentrations: 100 nM and 1000 nM (sheet 'Samples'), n = 1.
A further experiment concerns MAPK10. The conditions noted are these: read-out: apparent Kd, compound concentrations: 100 nM and 1000 nM (sheet 'Samples'), n = 1.
For the next experiment, the system named is MAPK11. The settings on record: read-out: apparent Kd, compound concentrations: 100 nM and 1000 nM (sheet 'Samples'), n = 1.
The next experiment has as its system MAPK14. The conditions noted are these: read-out: apparent Kd, n = 1.
The test system of another experiment is MAPK8. The settings on record: read-out: apparent Kd, compound concentrations: 100 nM and 1000 nM (sheet 'Samples'), n = 1.
For another experiment, the system named is MAPK9. The conditions noted are these: read-out: apparent Kd, compound concentrations: 100 nM and 1000 nM (sheet 'Samples'), n = 1.
In a further experiment the test system is MAPKAPK2. The settings on record: read-out: apparent Kd, n = 1.
The test system of the next experiment is NLK. The conditions noted are these: read-out: apparent Kd; compound concentrations: 100 nM and 1000 nM (sheet 'Samples'), CATDS: 0.178729596227966; n = 1.
The subject of a further experiment is PIK3CD. The settings on record: read-out: apparent Kd, compound concentrations: 100 nM and 1000 nM (sheet 'Samples'), n = 1.
The test system of another experiment is PIP4K2C. The settings on record: read-out: apparent Kd; compound concentrations: 100 nM and 1000 nM (sheet 'Samples'), CATDS: 4.0260686940240001E-2; n = 1.
The test system of another experiment is RIPK2. The settings on record: read-out: apparent Kd, compound concentrations: 100 nM and 1000 nM (sheet 'Samples'), n = 1.
The next experiment relates to DDR2. The conditions noted are these: read-out: apparent Kd; compound concentrations: 100 nM and 1000 nM (sheet 'Samples'), CATDS: 3.5910243594836001E-2; n = 1.
The next experiment deals with PIK3CA. The settings on record: read-out: apparent Kd; compound concentrations: 100 nM and 1000 nM (sheet 'Samples'), CATDS: 4.2523993136959801E-2; n = 1.
The next experiment has as its system PRKD2. The settings on record: read-out: apparent Kd; compound concentrations: 100 nM and 1000 nM (sheet 'Samples'), CATDS: 3.2417406243743098E-2; n = 1.
Another experiment deals with PRKD3. The settings on record: read-out: apparent Kd; compound concentrations: 100 nM and 1000 nM (sheet 'Samples'), CATDS: 3.0540590804978299E-2; n = 1.
The next experiment deals with TNIK. The settings on record: read-out: apparent Kd; compound concentrations: 100 nM and 1000 nM (sheet 'Samples'), CATDS: 3.1361492555590703E-2; n = 1.
The mark [1] stands for this setting: compound concentrations:100 nM and 1000 nM (sheet 'Samples').

Read-outs that look alike come from different tables or passages of the source.

Take `CN1CCC(n2cnc(-c3ccc(F)cc3)c2-c2ccnc(NCCO)n2)CC1` [SB-226879]: the potency estimated from few doses in the experiment with CSNK1A1 (CATDS: 7.9796856628157303E-2) was 91.2 nM; in the experiment on CSNK1D (compound concentrations: 100 nM and 1000 nM (sheet 'Samples'), CATDS: 0.29962108595450698), 6.97 nM; with CSNK1E (compound concentrations: 100 nM and 1000 nM (sheet 'Samples'), CATDS: 0.149531361707545), 21.2 nM; in the experiment with DDR1 (CATDS: 4.0127184299889498E-2), 2140 nM; in the experiment on GAK (CATDS: 4.3389501889838297E-2), 1240 nM; in the experiment with MAPK10 (CATDS: 7.1886071403025706E-2) it was 126 nM. In addition, the potency estimated from few doses with MAPK11 (CATDS: 4.3828309846065103E-2) is 1170 nM; in the experiment with MAPK14 (compound concentrations: 100 nM and 1000 nM (sheet 'Samples'), CATDS: 0.120722189423433) it was 32.5 nM; in the experiment with MAPK8 (CATDS: 4.3769759721199501E-2), 1180 nM; in the experiment with MAPK9 (CATDS: 6.64061265651648E-2), 166 nM; in the experiment on MAPKAPK2 (compound concentrations: 100 nM and 1000 nM (sheet 'Samples'), CATDS: 0.113562081493031), 37.1 nM; in the experiment on NLK it was 15.4 nM. The figures for the potency estimated from few doses in the experiment with PIK3CD (CATDS: 8.1619991171871006E-2), in the experiment with PIP4K2C and in the experiment on RIPK2 (CATDS: 4.98304008841833E-2) were 85.3 nM, 2090 nM and 572 nM, respectively.

For the compound `Fc1ccc(-c2ncn(C3CCNCC3)c2-c2ccnc(Oc3ccc(F)c(F)c3)n2)cc1` [SB-253228], the potency estimated from few doses in the experiment with CSNK1D (setting [1]) is 505 nM; in the experiment on CSNK1E (setting [1]), 1260 nM; in the experiment with MAPK14 (setting [1]), 395 nM; in the experiment with MAPKAPK2 (setting [1]), 125 nM.

For `CCNc1nccc(-c2c(-c3ccc(F)cc3)ncn2C2CCN(C)CC2)n1` [SB-226605], the potency estimated from few doses with CSNK1A1 (CATDS: 6.4218500177313606E-2) is 54.1 nM; in the experiment on CSNK1D (compound concentrations: 100 nM and 1000 nM (sheet 'Samples'), CATDS: 0.15961937746466701), 6.16 nM; in the experiment with CSNK1E (compound concentrations: 100 nM and 1000 nM (sheet 'Samples'), CATDS: 8.6582359742075399E-2), 24.7 nM; in the experiment with DDR1 (CATDS: 5.0291994189884899E-2), 116 nM; with DDR2, 495 nM; in the experiment on GAK (CATDS: 5.4860090777902201E-2) it was 87 nM. The potency estimated from few doses in the experiment with MAPK10 (CATDS: 6.8740436071955194E-2) was 44.8 nM; in the experiment with MAPK11 (CATDS: 3.4840518040238501E-2) it was 589 nM; in the experiment with MAPK14 (compound concentrations: 100 nM and 1000 nM (sheet 'Samples'), CATDS: 0.16984831376033699), 5.38 nM; in the experiment with MAPK8 (CATDS: 4.6835981276276903E-2), 150 nM; in the experiment with MAPK9 (CATDS: 9.88487925087526E-2) it was 18 nM; in the experiment with MAPKAPK2 (compound concentrations: 100 nM and 1000 nM (sheet 'Samples'), CATDS: 7.0385751931635404E-2), 42 nM. The potency estimated from few doses in the experiment on PIK3CA was 220 nM; in the experiment with PIK3CD (CATDS: 5.28736711934766E-2), 98.1 nM; in the experiment on PRKD2, 939 nM; in the experiment with PRKD3, 1520 nM; in the experiment with RIPK2 (CATDS: 3.5796504024636501E-2), 504 nM; with TNIK, 1210 nM.

Values taken from article PMC11062922 (Nature Chemical Biology, 2023).
